Shown are actives, neighbours in structure and some others; about 1.2% of the full set was active somewhere.
Mito fusion act – inhibitors of mitochondrial division or activators of mitochondrial fusion. Potency, µM (series often up to 46.1 µM), without a hit: at the top dose growth rescue (activation), usual class: activators. 320,000 tested, 0.23% active. S. cerevisiae fusion-defective mutant growth rescue, CellTiterGlo 48 h. AID 485298; note: % of control where 0% means no effect; nearly all actives have a fitted effect of over 45% in size
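Compounds are tested for their ability to restore growth of mitochondrial fusion-defective yeast strains at non-permissive 37C in YPEG medium over 48 hours. Viability is quantified by luciferase luminescence.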
B2AR arrestin – beta2AR (human) beta-arrestin recruitment activity | beta-arrestin recruitment to beta2AR, cell-based reporter | P07550 | Potency, µM (titrated, usually from 46.1 µM), for inactives: at the highest dose activation, usual class: activators | 330,000 tested, 0.02% active | AID 492947;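 note: 0% = DMSO controls and full agonism = EC100 isoproterenol or metaproterenol; nearly all actives have a fitted effect of over 65% in size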
ERG Ets-DNA blk – inhibitors of human ERG Ets domain-DNA interaction. P11308. Potency, µM (top dose mostly 76.9 µM), for inactives: top-dose FP activity, negative = inhibition, actives largely listed as inhibitors. fluorescence polarization, His-ERG Ets domain / labelled DNA. AID 624246. 370,000 tested, 0.028% active; active = well fitted inhibition curve with a large enough effect in the polarisation, with a control signal flat; inconclusive = small, poorly fitted or top-dose-only effect, or effect the other way, or a change in a side signal; inactive = no such curve, though single readings can be large or run the other way; the % refers to the polarisation;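 note: polarization taken with two DNA probes labelled with fluorescein and Texas red; % of control where 0% means no effect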
Target sequence (P11308 whole entry, looked up, the tested form may be a part): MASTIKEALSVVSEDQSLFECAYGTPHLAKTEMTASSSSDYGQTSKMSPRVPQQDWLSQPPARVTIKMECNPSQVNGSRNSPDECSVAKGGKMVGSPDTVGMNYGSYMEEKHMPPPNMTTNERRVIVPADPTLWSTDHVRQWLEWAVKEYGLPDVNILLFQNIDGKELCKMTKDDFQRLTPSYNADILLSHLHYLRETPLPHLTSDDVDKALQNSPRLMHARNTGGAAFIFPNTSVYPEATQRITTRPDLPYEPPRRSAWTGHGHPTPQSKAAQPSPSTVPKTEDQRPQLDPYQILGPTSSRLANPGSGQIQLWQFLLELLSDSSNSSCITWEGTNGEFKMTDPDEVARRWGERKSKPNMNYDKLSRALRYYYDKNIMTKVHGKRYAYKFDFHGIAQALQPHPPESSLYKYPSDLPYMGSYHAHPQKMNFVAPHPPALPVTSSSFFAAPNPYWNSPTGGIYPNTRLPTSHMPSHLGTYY
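His-tagged ERG Ets domain (1 uM in the protein solution; 300mM KCl, 50mM Tris-HCl, 1mM EDTA, 1mM DTT, pH 7.5) received compound, then a probe mix of 5 nM fluorescein-DNA and 100nM Texas-615-DNA. Fluorescence polarization was read for both dyes.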
BRCA1 expr up – BRCA1 expression activation. Potency, µM (top dose mostly 46.1 µM), for inactives: top-dose activation, hits mostly activators. MCF7-BRCA1-FFLuc reporter, luminescence, 48 h; response scale: scaled: vehicle 0%, 10 µM genistein 100%. 380,000 tested, 1.1% active. AID 624202; note: nearly all actives have a fitted effect of over 80% in size
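Luminescence from a BRCA1-driven firefly luciferase in MCF7 cells was read after 48 h compound exposure at 37 C. Data normalized against DMSO and a 10microM genistein activation control, then curve-fitted across the titration.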
* hit, by the source's call. Unless noted, calls come from the whole dose curve; as a rule, active = well fitted curve in the direction sought with a large enough effect; inconclusive = small, poorly fitted or top-dose-only effect, or another doubt; inactive = no such curve, though single readings can be large; an effect the other way counts as inactive or inconclusive. Potency is the fitted concentration of half-maximal effect.

How did CCc1cccc(C)c1NC(=O)c1cc(S(=O)(=O)NCc2ccccc2Cl)ccc1F do in these assays?
ERG Ets-DNA blk: -12.0%

How did CC(=O)Nc1ccc2oc(-c3cc(F)c(F)cc3Cl)nc2c1 do in these assays?
Mito fusion act: 6.1%; B2AR arrestin: 0.5%; ERG Ets-DNA blk: -5.0%; BRCA1 expr up: 48.7%

How did O=C(O)c1ccc(-c2ccc(Cl)cc2Cl)o1 do in these assays?
Mito fusion act: 2.4%; B2AR arrestin: -0.2%; ERG Ets-DNA blk: -5.0%; BRCA1 expr up: 2.6%

How did CCC(=O)C1CCCN(C(=O)c2ccc3nc(-c4cccc(OC)c4)oc3c2)C1 (stereo not drawn) do in these assays?
Mito fusion act: -5.8%; B2AR arrestin: 2.2%; ERG Ets-DNA blk: 13.1%; BRCA1 expr up: 98.1%

Results for COc1ccccc1NC(=O)COc1ccccc1C(=O)c1cnn(-c2ccccc2)c1 ?
Mito fusion act: 26.1%; B2AR arrestin: -1.0%; ERG Ets-DNA blk: -4.9%; BRCA1 expr up: 12.6µM*

How did COc1ccc(NC(=O)C2CCCN(c3cnccn3)C2)cc1 (stereo not drawn) do in these assays?
Mito fusion act: 9.6%; B2AR arrestin: -1.1%; ERG Ets-DNA blk: -12.3%; BRCA1 expr up: -5.8%

What do the screens show for `Cc1ccc(-c2nnc(Nc3cccc(Cl)c3)c3ccccc23)cc1S(=O)(=O)N1CCCCC1`?
ERG Ets-DNA blk: 0.7%

Results for Cc1ccc2nc(SCC(=O)N3CCOCC3)[nH]c2c1 ?
Mito fusion act: 3.2%; B2AR arrestin: 0.0%; ERG Ets-DNA blk: 0.5%; BRCA1 expr up: inconclusive

What do the screens show for `CC(=O)c1ccc(NC(=O)CCc2c(C)nn(-c3ccc(N4CCCCC4)nn3)c2C)cc1`?
ERG Ets-DNA blk: -1.3%

How did COc1ccccc1-n1cc(C(=O)NCC(=O)N2CCN(c3ccccc3)CC2)c2ccccc2c1=O do in these assays?
Mito fusion act: 0.1%; B2AR arrestin: 0.3%; ERG Ets-DNA blk: -2.5%; BRCA1 expr up: 12.6µM*

Results for CC1CC1C(=O)Nc1ccc(-c2ccccc2)cc1 (stereo not drawn) ?
Mito fusion act: inconclusive; B2AR arrestin: 0.4%; ERG Ets-DNA blk: -1.6%; BRCA1 expr up: 2.51µM*

How did Cc1nn(-c2ccc(N3CCCCC3)nn2)c(C)c1CCC(=O)Nc1ccc(F)c(F)c1 do in these assays?
Mito fusion act: 0.5%; B2AR arrestin: -0.7%; ERG Ets-DNA blk: -4.6%; BRCA1 expr up: 2.24µM*

Results for COc1ccc(CNc2nc3ccccc3s2)cc1OC ?
Mito fusion act: -6.3%; B2AR arrestin: -0.9%; ERG Ets-DNA blk: 0.4%; BRCA1 expr up: 99.3%

What do the screens show for `CCCCN(CCCC)CCNC(=O)CNC(=O)c1cccs1`?
Mito fusion act: 31.6µM*; B2AR arrestin: 0.3%; ERG Ets-DNA blk: 1.9%; BRCA1 expr up: 4.3%

What do the screens show for `CCOc1ccc(/C=N/N(C)c2ccccc2)cc1OC`?
Mito fusion act: -1.2%; B2AR arrestin: -1.1%; ERG Ets-DNA blk: 9.6%; BRCA1 expr up: 4.47µM*

What do the screens show for `CCOc1ccc(-c2nc(C#N)c(NC3CC3)o2)cc1`?
Mito fusion act: 1.3%; B2AR arrestin: 0.0%; ERG Ets-DNA blk: 10.4%; BRCA1 expr up: 10µM*

How did CC(/C=N/Nc1nnc(C)c(=O)[nH]1)=C\c1ccccc1 do in these assays?
Mito fusion act: 0.2%; B2AR arrestin: 0.0%; BRCA1 expr up: 10µM*

How did CCOc1ccc2oc(C(=O)Nc3ccc4c(c3)OCO4)c(C)c2c1 do in these assays?
Mito fusion act: 5.9%; B2AR arrestin: 0.4%; ERG Ets-DNA blk: 12.3%; BRCA1 expr up: 2.82µM*

Results for CSCC(=O)N1CCc2ccc(NC(=O)c3ccccc3Cl)cc2C1 ?
Mito fusion act: 2.9%; B2AR arrestin: -0.8%; ERG Ets-DNA blk: -5.3%; BRCA1 expr up: 10µM*

What do the screens show for `CCCCNc1ccc(/C=C2\C=Cc3ccccc32)cc1`?
BRCA1 expr up: 6.31µM*

Results for Cc1onc(-c2ccccc2)c1C(=O)N/N=C/c1ccco1 ?
Mito fusion act: -2.1%; B2AR arrestin: -0.3%; ERG Ets-DNA blk: 12.5%; BRCA1 expr up: -0.4%

Results for CCOc1ccc(NC(=O)Cn2cc(C(=O)c3ccc(C)c(C)c3)c(=O)c3cc(F)ccc32)cc1 ?
ERG Ets-DNA blk: 3.6%; BRCA1 expr up: 5.9%

Results for CCN(CC)C(=O)Cn1cc(S(=O)(=O)CC(=O)Nc2ccc3c(c2)OCCO3)c2ccccc21 ?
Mito fusion act: -6.9%; B2AR arrestin: -0.2%; ERG Ets-DNA blk: 6.6%; BRCA1 expr up: 11.2µM*

What do the screens show for `CCOc1ccc2oc(C(=O)NCC3CCCO3)c(C)c2c1` (stereo not drawn)?
Mito fusion act: 0.6%; B2AR arrestin: -1.1%; ERG Ets-DNA blk: -14.7%; BRCA1 expr up: 8.91µM*

How did Cc1ccc(-c2nn3c(=O)cc(CN4CCN(C(=O)c5ccc(C(C)(C)C)cc5)CC4)nc3s2)cc1 do in these assays?
ERG Ets-DNA blk: 2.5%; BRCA1 expr up: 0.0%

What do the screens show for `C[N+](C)(C)c1ccc(/C=C/c2ccnc3ccccc23)cc1`?
BRCA1 expr up: -25.4%

How did CCOc1ccccc1NC(=O)C(C)n1nnc2sc3c(c2c1=O)CCCC3 (stereo not drawn) do in these assays?
ERG Ets-DNA blk: -7.3%

What do the screens show for `COc1ccccc1-c1nn2c(=O)cc(C)nc2s1`?
Mito fusion act: 5.0%; B2AR arrestin: 0.1%; ERG Ets-DNA blk: 3.3%; BRCA1 expr up: 10µM*

How did CN(CC(=O)Nc1cccc(Cl)c1)S(=O)(=O)c1ccc2[nH]c3c(c2c1)CCCC3 do in these assays?
ERG Ets-DNA blk: 0.0%

What do the screens show for `C/C(=N/OC(=O)C1CC1)c1cc(-c2ccc(Cl)cc2)no1`?
Mito fusion act: 15.4%; B2AR arrestin: 0.6%; ERG Ets-DNA blk: -0.9%; BRCA1 expr up: 3.98µM*

What do the screens show for `CCn1c(SCC(=O)OC(C)C)nnc1-c1ccccc1`?
Mito fusion act: -1.7%; B2AR arrestin: -1.8%; ERG Ets-DNA blk: -12.5%; BRCA1 expr up: -15.6%

What do the screens show for `O=S(=O)(NCCC(c1ccc(F)cc1)c1ccco1)c1ccccc1` (stereo not drawn)?
Mito fusion act: 22.4µM*; B2AR arrestin: -0.1%; ERG Ets-DNA blk: -1.5%; BRCA1 expr up: -27.1%

Results for COc1ccc(C(=O)Nc2ccccc2C(=O)Nc2cc(C)ccn2)cc1 ?
Mito fusion act: -4.2%; B2AR arrestin: 1.0%; ERG Ets-DNA blk: 17.2%; BRCA1 expr up: 2.24µM*

How did CCOc1ccc(C(=O)Nc2ccc3c(c2)OCCO3)cc1OC do in these assays?
Mito fusion act: 7.2%; B2AR arrestin: -0.6%; ERG Ets-DNA blk: 5.5%; BRCA1 expr up: 10µM*

What do the screens show for `CCNC(=O)N1CCN(/[N+]([O-])=N/Oc2ccc([N+](=O)[O-])cc2[N+](=O)[O-])CC1`?
BRCA1 expr up: -5.5%

What do the screens show for `Cc1ccc(N=Nc2c(N)n[nH]c2N)cc1`?
Mito fusion act: -3.5%; B2AR arrestin: 0.1%; ERG Ets-DNA blk: 5.9%; BRCA1 expr up: 10µM*

Results for O=C(Cc1ccccc1[N+](=O)[O-])NCc1ccccc1Cl ?
Mito fusion act: 0.0%; B2AR arrestin: -1.1%; ERG Ets-DNA blk: -4.7%; BRCA1 expr up: inconclusive

Results for Cc1ccnc(Nc2nc(-c3ccc(O)cc3)cs2)c1 ?
Mito fusion act: -3.9%; B2AR arrestin: -0.8%; ERG Ets-DNA blk: 11.4%; BRCA1 expr up: inconclusive

How did O=C(CCSc1ccccc1)NC1CCCCCC1 do in these assays?
Mito fusion act: 12.1%; B2AR arrestin: 0.3%; ERG Ets-DNA blk: -4.1%; BRCA1 expr up: 7.08µM*

Results for CC1CCC/C(=C(\C#N)c2nc(-c3cc4ccccc4oc3=O)cs2)C1 (stereo not drawn) ?
Mito fusion act: 6.9%; B2AR arrestin: -0.4%; ERG Ets-DNA blk: 0.7%; BRCA1 expr up: 3.16µM*

Screens deposited in PubChem by National Center for Advancing Translational Sciences (NCATS).
